Outcome and AC50 data for 40 compounds are collected here from PubChem BioAssay (EPA / NIEHS).

Structures are written as SMILES. Activity calls are given as the source filed them. Rule for the calls: active = hit-call score of the fitted dose curve at least 0.9, where 1 is the maximum; inactive = score below 0.9.

Read-out in this assay: Protein phosphatase 2A (PPP2R4), PTPA (gene 5524)
Description: LTEA_HepaRG_PPP2R4: Life Technologies and Expression Analysis (LTEA) Assay for Protein phosphatase 2A (PPP2R4) using HepaRG (AID 2283522). To be noted: mRNA level, 48 h; actives raise or lower the signal. As to the method:
LTEA_HepaRG is a cell based, multiplexed-readout assay that uses HepaRG, a human liver cell line, with measurements taken at 48 hours after chemical dosing on a 96-well plate.LTEA_HepaRG_PPP2R4 is one of 102 assay component(s) measured in the LTEA HepaRG cell culture assay. It is a marker of Cell proliferation, survival, death.Data from the assay component LTEA_HepaRG_PPP2R4 was analyzed into 1 endpoint. This assay endpoint, LTEA_HepaRG_PPP2R4, was analyzed with bidirectional fitting relative to DMSO as the negative control and baseline of activity. Using a type of inducible reporter, measures of mRNA induction for gain or loss-of-signal activity can be used to understand regulation of transcription factor activity. To generalize the intended target to other relatable targets, this assay endpoint is annotated to the phosphatase intended target family, where the subfamily is serine/threonine phosphatase.
A total of 1060 chemcials from the ToxCast library were tested in eight-point concentration-response experiments. Cell culture and cytotoxicity assays were conducted at Thermo Fisher Scientific's Custom Services facility (Madison, WI). A single lot of human HepaRG cells (Thermo Fisher Scientific, Frederick, MD) was used for the cell culture experiments. 96-well format collagen type I coated plates of human HepaRG cells were prepared using established methods. Briefly, cryopreserved HepaRG cells were thawed, plated at a density of approximately 100,000 cells/well in HepaRG Thaw, Plate, and General Purpose media (HPRG770, Thermo Fisher Scientific), and incubated for 48 hours. 0.5% DMSO was selected as vehicle control to balance the requisite need of DMSO in HepaRG cultures to maintain differentiation (for example, baseline metabolism, proportions of hepatocytes vs. cholangiocytes), while enabling further hepatic receptor pathway activation (for example, PXR and CAR) in response to chemical exposure. 48 hours after plating, the culture medium was replaced with HepaRG Serum-Free Incudtion Media. Cells were exposed to each test chemical in duplicate and maintained in CO2 incubators for another 48 hours. Chemical plates were thawed to room temperature and 200x concentrations of treatment groups were prepared. 8-point conentration-reponse curves were made with the highest exposure at 100 uM, followed by half-log dilutions, all in 0.5% DMSO. Each test plate contained variouse controls, induction positive controls (1mM phenobarbital), cytotoxicity positive controls ([…] aflatoxin B1), vehicle controls (0.5% DMSO), and total lysis controls (0.5% DMSO). Cell morphology images were taken using an Essen IncuCyte FLR automated microscope, with six 96-well plates imaged in about 24 minutes. Images were captured and exported and JPEG files. Spent culture media was transfered to black-well plates for the LDH assay, and remaining media was sorted at -80 C for later use. Cells were treated with RLT buffer and frozen until shipped for gene expression analysis. Total RNA was isolated from the cell suspension in 75 uL of Buffer RLT (Qiagen, Germantown, MD 20874) by Quintiles/Expression Analysis (Durham, NC) using a custom isolation procedure. Total RNA from each plate well was transferred to a preamplification plate. Fluidigm's 96.96 Dynamic ArrayTM (Fluidigm, Amsterdam, the Netherlands) technology was used for gene expression analyses by quantitative reverse transcription polymerase chain reaction (qRT-PCR, performed by Quintiles/Expression Analysis, Durham, NC)89. Standard TaqManTM Assays (Applied Biosystems/ThermoFisher Scientific, Foster City, CA) were used to assess the expression of 93 genes selected based on their selectivity and sensitivity to important hepatic receptors known to be modulated by environmental chemicals; importance in human hepatocyte functionality; and hepatotoxicity. […]
Take `CN1CCCC1=O`: the compound was classed as inactive.
On the same count and under the same terms, as for `C[Si]1(C)O[Si](C)(C)O[Si](C)(C)O[Si](C)(C)O1`, the entry is “inactive”; as for `CC(C)(C)c1cc(O)c(C(C)(C)C)cc1O`, “inactive”; as for `COC(=O)c1ccc(O)cc1`, “inactive”.
Still for that read-out and setting: as for `O=C(O)CCCCC(=O)O`, the entry is “inactive”.
On the same count and under the same terms, under `CC(=O)C(C)=CC1C(C)=CCCC1(C)C` (stereo not given) stands “inactive”.
Consider `CC(=O)OC/C=C(\C)CCC=C(C)C`, for which the outcome was inactive.
`c1cc(-c2ccncc2)ccn1`: the call was inactive.
Take `CNC(=O)[C@H]1O[C@@H](n2cnc3c(NCc4cc(Cl)ccc4OCc4cc(C)no4)ncnc32)[C@H](O)[C@@H]1N`: the result was inactive.
Still for that read-out and setting: under `O=c1c(O)c(-c2ccc(O)c(O)c2)oc2cc(O)cc(O)c12` stands “inactive”; under `Oc1ccc2ccccc2c1N=Nc1ccccc1`, “inactive”.
Regarding `CN[C@H]1CC[C@@H](c2ccc(Cl)c(Cl)c2)c2ccc(S(N)(=O)=O)cc21`, the AC50 (commonly the midpoint of the concentration-response curve, whichever way the signal moves) is 84.5 µM (active).
Same read-out and setting: as for `COCCOCCOC`, the figure is 9.92 µM (active).
On to `Cc1ccc(N(C)C)cc1`, for which the compound was classed as inactive.
The same measure, in the same setting: as for `C[C@]12C=CC(=O)C=C1CC[C@@H]1[C@@H]2C(=O)C[C@@]2(C)[C@H]1CC[C@]2(O)C(=O)CO`, the entry is “inactive”.
Consider `CC(C)c1ccc(C(=O)N=C(N)N)cc1S(C)(=O)=O`, for which the AC50 was 0.532 µM (active).
Consider `OC[C@@H](O)[C@@H](O)[C@H](O)[C@H](O)CO`, for which the compound was called inactive.
Consider `CCCCC(CC)COC(=O)CC(C(=O)OCC(CC)CCCC)S(=O)(=O)O` (stereo not given), for which the AC50 is 80.9 µM (active).
On to `Oc1ccc2c(c1)OC[C@@H](N1CCC(O)(c3ccc(F)cc3)CC1)[C@H]2O`, for which the compound was called inactive.
In the case of `CCCCCCCCCCCCCCCCCC(=O)O`, the compound was classed as inactive.
Still for that read-out and setting: as for `Cc1ccc(C)c(C)c1`, the entry is “inactive”; as for `Clc1cc(Cl)c(Cl)cc1Cl`, “inactive”.
Still for that read-out and setting: as for `Cc1nc(-c2ccc3c(c2)CCN(CCC2CCC(NC(=O)/C=C/c4ccc(F)cc4)CC2)CC3)no1` (stereo not given), the entry is “inactive”; as for `CCNc1cccc(C)c1`, “inactive”.
Same read-out and setting: under `COc1ccc(C)cc1N` stands “inactive”.
Turning to `Cc1ccc2ncccc2c1`, the result was inactive.
On the same count and under the same terms, under `CN1CCN(Cc2cc(-c3ccc4[nH]c(=O)oc4c3)co2)[C@@H](c2ccc(F)cc2)C1` stands “inactive”.
On the same count and under the same terms, under `CC(=O)OCCOCCOCCOC(C)=O` stands “inactive”; under `CCCCc1ccc2c(n1)[C@@H](c1ccc(OC)cc1C[C@H](C)C(=O)O)[C@H](C(=O)O)[C@H]2c1ccc2c(c1)OCO2`, “inactive”; under `O=C(O)Cc1ccccc1Nc1c(Cl)cccc1Cl`, “inactive”.
Still for that read-out and setting: as for `Cc1c(C(=O)O)c(O)cc2c1C(=O)c1c(O)c([C@@H]3O[C@H](CO)[C@@H](O)[C@H](O)[C@H]3O)c(O)c(O)c1C2=O`, the entry is “inactive”; as for `COCCOC[C@H](CC1(C(=O)NC2CCC(C(=O)O)CC2)CCCC1)C(=O)Oc1ccc2c(c1)CCC2` (stereo not given in full), “inactive”.
Turning to `CCCc1cc(=O)[nH]c(=S)[nH]1`, the compound was classed as inactive.
The same measure, in the same setting: under `NCCO` stands “inactive”; under `Nc1nc(N)c2nc(CNc3ccc(C(=O)N[C@@H](CCC(=O)O)C(=O)O)cc3)cnc2n1`, “inactive”.
Same read-out and setting: as for `NCC1(Cc2noc(=O)[nH]2)CCCCC1`, the entry is “inactive”; as for `COc1cc(S(=O)(=O)O)c(C)cc1N=Nc1c(O)ccc2cc(S(=O)(=O)O)ccc12`, “inactive”.
On the same count and under the same terms, under `CC1(C)CC(N=C=O)CC(C)(CN=C=O)C1` (stereo not given) stands “inactive”; under `CC1(C)NC(=O)NC1=O`, “inactive”.
For `C=CCc1ccc(O)c(OC)c1`, the compound was classed as inactive.
